# From PubChem BioAssay
# M1 PAM parental – nonselective calcium activators in parental CHO-K1 cells, primary screen, counter-screen for M1 PAM project, cell-based, Fluo-8 calcium fluorescence, full deck, 1536-well. ATP EC20; 0% at ATP EC20, 100% at ATP max. AID 602247, 2012. 0.02% of 360,000 active. activation, % at 3 µM;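 active means activation above the run cutoff, the mean activation of all test compounds plus 3 SD, cut at about 40% in these data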;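 further: peak over basal fluorescence ratio in a 140 s read after ATP addition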
# CHO-K1 Ca antag – M1 antagonist counterscreen hit in parental CHO-K1 cells; ATP-induced calcium, Fluo-8 fluorescence; inhibition, % at 3 µM; 0.6% of 360,000 active; AID 602250;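 active means inhibition above a per-plate cutoff, the plate's mean sample inhibition plus 3 SD, cut at about 24% in these data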;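 further: 0% = DMSO plus EC80 ATP and 100% = DMSO alone without ATP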
# CHO-K1 Ca ag – counter-screen for M1 agonists: effect in parental CHO-K1 cells; Fluo-8 calcium fluorescence; scaled to maximal ATP response, vehicle zero; activation, % at 3 µM; 0.48% of 360,000 active; AID 602248, 2012; in the data active means activation above about 15%;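 further: untransfected CHO-K1 host cells lacking M1 receptor as counterscreen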
# CHRM1 agonist – human M1 muscarinic receptor agonists, primary screen, Fluo-8 calcium fluorescence, CHO-K1 cells, HTS; Muscarinic acetylcholine receptor M1 (Homo sapiens), P11229; CHO-K1 hM1, agonist mode; 0% DMSO, 100% acetylcholine EC100; activation, % at 3 µM; 0.33% of 360,000 active; AID 588814, 2011;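 active means activation above the run's mean compound activation plus 3 SD, cut at about 16% in these data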;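 further: peak over basal fluorescence ratio within a 140 s kinetic read after compound addition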
# Target sequence (P11229 whole entry, looked up): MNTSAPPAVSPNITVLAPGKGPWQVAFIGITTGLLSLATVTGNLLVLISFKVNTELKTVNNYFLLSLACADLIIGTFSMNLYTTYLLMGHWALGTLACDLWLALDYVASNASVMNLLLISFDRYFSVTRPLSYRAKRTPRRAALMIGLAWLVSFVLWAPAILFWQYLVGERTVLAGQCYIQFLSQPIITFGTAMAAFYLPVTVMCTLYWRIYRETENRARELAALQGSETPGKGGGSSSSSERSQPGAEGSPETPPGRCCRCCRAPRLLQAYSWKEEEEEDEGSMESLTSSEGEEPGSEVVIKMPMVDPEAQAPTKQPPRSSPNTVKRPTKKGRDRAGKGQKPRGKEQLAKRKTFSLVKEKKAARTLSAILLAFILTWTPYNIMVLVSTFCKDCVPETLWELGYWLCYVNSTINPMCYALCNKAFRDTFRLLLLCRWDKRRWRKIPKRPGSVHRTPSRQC
# CHRM1 PAM – human M1 muscarinic receptor positive allosteric modulators, primary screen, CHO-K1 cells, Fluo-8 calcium fluorescence, 1536-well. Muscarinic acetylcholine receptor M1 (Homo sapiens), P11229. CHO-K1 hM1, ACh EC20; 0% = ACh EC20, 100% = maximal ACh. activation, % at 3 µM. 0.088% of 360,000 active. AID 588819, 2011; in the data active means activation above about 19%, passing the limit was not always enough
# M1 antag – human M1 muscarinic receptor antagonists, primary screen, CHO-K1 cells, Fluo-8 calcium fluorescence, 1536-well | Muscarinic acetylcholine receptor M1 (Homo sapiens), P11229 | CHO-K1 hM1, ACh EC80 antagonist | inhibition, % at 3 µM | 1.3% of 360,000 active | AID 588852, 2011;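 active means percent inhibition above its own plate's cutoff, namely the mean of that plate's compound wells plus 3 SD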;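 further: peak over basal fluorescence ratio during 140 s after agonist addition; 0% = ACh EC80 plus DMSO and 100% = DMSO alone without agonist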
# Active calls of the source: *; . = not tested or not shown; + = active, no number. Hits are enriched below; roughly 2.4% of the tested compounds scored in any of these assays.
SMILES,M1 PAM parental,CHO-K1 Ca antag,CHO-K1 Ca ag,CHRM1 agonist,CHRM1 PAM,M1 antag
O=C(NCc1cccc(C(F)(F)F)c1)N1CCN(S(=O)(=O)c2ccccc2F)CC1,13,-16,8,-5,3,-3
O=C(COc1ccc2ccccc2c1Br)Nc1ccncc1,-12,11,15*,5,-6,30*
CC(OC(=O)CSc1ccc(F)cc1)C(=O)NC1(C#N)CCCCC1 (stereo not drawn),19,-15,2,-2,5,-7
O=Cc1cc(Cl)ccc1OCCN1CCC(Cc2ccccc2)CC1,22,-5,3,-7,-25,55*
O=C(Nc1ccnn1C1CCN(Cc2ccc(CO)o2)CC1)c1ccccc1,-4,-8,0,-2,13,-14
CCN1C(=O)c2ccccc2S(=O)(=O)c2ccc(C(=O)NC(C)C)cc21,5,-10,0,-9,2,-1
COc1cc(/C=N\n2nnnc2N)ccc1OCc1ccc(F)cc1,-7,11,1,-1,-17,+
CC1CCCCC1NCC#CCOc1ccc(Cl)cc1 (stereo not drawn),18,-12,2,-6,-23,63*
COCCNC(=O)CN(C(=O)CCC(=O)Nc1ccccn1)c1ccccc1OC,7,-14,1,-3,8,-15
O=C1CC(NS(=O)(=O)c2cccnc2)CN1c1ccccc1 (stereo not drawn),9,-5,0,-3,5,0
Cc1c(NC(=O)c2cccc(S(=O)(=O)N(C)c3ccccc3)c2)c(=O)n(-c2ccccc2)n1C,-20,-9,1,-7,-20,38*
C=CCN(C(=O)c1oc2c(Cl)cc(C)cc2c1C)C1CCS(=O)(=O)C1 (stereo not drawn),-18,-3,1,-1,5,-6
O=S(=O)(NC1CCN(Cc2ccccc2)CC1)c1ccc(Cl)cc1,13,-13,4,-7,-24,52*
COc1ccc(NS(=O)(=O)c2cccc(C(=O)NCC(c3ccccc3)N(C)C)c2)cc1 (stereo not drawn),6,3,3,2,-9,19
CC(=O)Nc1ccc(NC(=O)Cn2c(=O)n(-c3ccccc3)c(=O)c3oc4ccccc4c32)cc1,17,1,15*,1,8,-5
COc1ccc(CCNC(=O)c2ccccc2NC(=O)CN2CCN(c3ccccc3O)CC2)cc1,10,7,8,2,-8,28*
C[C@@H]1CN([C@@H](C)CO)C(=O)CCCn2nncc2CO[C@@H]1CN(C)S(=O)(=O)c1ccc(C#N)cc1,5,-4,0,-2,3,-9
Cc1nc2sc3c(c2c(=N)n1N)CC(C)(C)OC3,15,-10,3,-6,-1,9
O=C1NC[C@@H](CCCCN2C[C@H](Cc3ccccc3)N(CC3CCCCC3)C(=O)C2=O)N(CC2CCCCC2)C1=O,9,-18,35*,.,.,.
CC(C)CN(CCNC(=O)CC1Oc2ccccc2NC1=O)CC(C)C (stereo not drawn),32,-24,1,-13,-8,1
NC(=O)c1nsc(C(=O)N(c2cccc(F)c2)C(C(=O)NCC2CCCO2)c2cccs2)c1N (stereo not drawn),19,4,16*,-6,-7,9
CC1(C)C(C=C(Cl)Cl)C1C(=O)N1CCN(Cc2ccccc2)CC1 (stereo not drawn),13,-11,1,-7,-23,42*
COc1ccccc1C(=O)NC(=O)CSc1nnc(C)s1,-4,55*,0,-2,9,-10
COc1ccc(CNC(=O)[C@@H]2CC=C[C@@H]3CCN(Cc4ccc(Cl)c(Cl)c4)C(=O)[C@@H]32)cc1,0,-6,0,-2,10,-4
CCN(CC)C(=O)c1cccc(-c2csc(C(C)(O)c3ccc(OC)cc3)n2)c1 (stereo not drawn),-12,14,11,6,-28,46*
SMILES,M1 PAM parental,CHO-K1 Ca antag,CHO-K1 Ca ag,CHRM1 agonist,CHRM1 PAM,M1 antag
CN(C)C1=NC[C@H](Cc2ccccc2)N1CCCC1CCCCC1,16,-6,11,-2,-22,31*
O=C1CC(N2CCN(S(=O)(=O)c3ccccc3F)CC2)C(=O)N1c1ccccc1F (stereo not drawn),-2,-14,1,-3,7,-7
Cn1ccc2c(N3c4ccccc4CCc4ccccc43)cc3c(c21)C1CCC3C1 (stereo not drawn),6,9,0,-12,-16,37*
CCOC(=O)c1c(NC(C)=O)sc2c1CCCNC2=O,-10,26*,0,7,9,-6
CC(=O)Nc1ccc(NC(=O)C(C)OC(=O)/C(C#N)=C/c2ccc(N(C)C)cc2)cc1 (stereo not drawn),22,1,3,10,4,28*
CCN(CC)C(CNC(=O)c1cc(=O)[nH]c2ccccc12)c1ccccc1Cl (stereo not drawn),19,-21,2,-11,-30,55*
COC(=O)[C@H](Cc1ccccc1)NC(=O)/C=C/[C@H]1O[C@@H](n2cc(C)c(=O)[nH]c2=O)C[C@@H]1O,8,-15,1,-1,6,-24
CCOC(=O)CC1C(=O)NCCN1c1nc2ccc(C)cn2c(=O)c1/C=C1\SC(=S)N(CC(C)C)C1=O (stereo not drawn),10,-7,5,5,-4,2
COCC(=O)N1CCC(Oc2ccc(C(=O)N(C)Cc3nccs3)cc2)CC1,-12,1,0,-3,1,-3
O=C(c1cc2cc(F)ccc2[nH]1)N(Cc1cccnc1)CC1CCCN(C2CCCCC2)C1 (stereo not drawn),0,-5,0,-6,-21,35*
Cc1ccc(C(OCC(C)(C)C[N+](C)(C)C)c2ccccc2)cc1 (stereo not drawn),-15,19,-1,-13,-34,99*
Cc1ccc(-n2nc3c(=O)n(CC(=O)NCCC4=CCCCC4)nc(C)c3c2C)cc1,5,-11,-1,-5,-2,-4
Cc1c(C(=O)N2CCOCC2)c(S(=O)(=O)Nc2ccccc2)c(C)n1C,15,-17,1,-3,7,-8
CC(C)(C)c1ccc(OCCC(=O)OCC(=O)N2c3ccccc3NC(=O)C2(C)C)cc1,-19,18,7,2,-13,34*
O=C(Nc1ccc(Cl)c(Cl)c1)Nc1ccccc1O,-9,25*,13,2,-7,19
Cc1nc2scc(C)n2c(=O)c1S(=O)(=O)NCCc1ccc(Cl)cc1,-4,13,0,-4,2,-5
CC1(c2ccc(OC(F)F)cc2)NC(=O)N(CC(=O)Nc2ccc(Cl)cc2F)C1=O (stereo not drawn),-4,3,12,17*,3,24
